About 83,000 compounds went through this panel and 20% of them were active in at least one assay; those are over-represented in the sample as a whole.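 Cells were grown in 96-well plates and exposed to the test compound at a single concentration for 48 hours; results are reported as percent growth, with values below 10 considered active.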 Activity calls are given as the source filed them.

One assay deals with OVCAR-4 ovarian. Description: NCI-60 one-dose screen, 48 h (100 = growth as untreated, 0 = no growth, -100 = all killed). The following applies: 10 µM unless noted.
`NC(N)=Nc1ccc(Oc2cccc(Nc3ccc(Cl)c(C(F)(F)F)c3)c2)cn1`: the growth is 6.69% (active).
`CCN1CCN(Cc2ccc(C(=O)Nc3ccc(C)c(Oc4ccc(-c5[nH]nc6ncnc(N)c56)cc4)c3)cc2C(F)(F)F)CC1`: the growth was 87% (inactive).
For `COc1ccc(NC(=O)Nc2ccc3c(ccn3C(=O)c3cccc(F)c3)c2)cc1`, the growth is 48.1% (inactive).
On the same count and under the same terms, for `CCn1c(SCC(=O)Nc2cccc(C(=O)/C=C/c3ccccc3Cl)c2)nc2ccccc2c1=O` the value was 86% (inactive); for `COc1ccc(-c2nn(-c3ccc(S(C)(=O)=O)cc3)cc2/C=N/O)cc1`, 113% (inactive); for `NC(N)=Nc1ccc(Oc2ccc(Nc3ccc(Cl)c(C(F)(F)F)c3)cc2)cc1`, 52.3% (inactive).
Same read-out and setting: with `COc1ccc(NC(=O)CSc2nnc(-c3ccc4nc(-c5ccc(OC)c(OC)c5)[nH]c4c3)o2)cc1OC` the figure was 106% (inactive); with `Cc1ccc(-n2c(/C=C3\C(=O)Nc4ccccc43)ccc2CO)cc1`, 90.1% (inactive); with `O=C(NNc1nc2cc(F)ccc2n2c(CO)ccc12)c1cnccn1`, 20.5% (inactive).
Regarding `Nc1ccccc1NC(=O)c1ccc(NC(=O)C/C=C/c2cccnc2)cn1`, the growth was 32.9% (inactive).
With `Cn1ccnc1C(=O)/C=C/c1ccc(CNC(=O)c2c(F)c(F)c(F)c(F)c2F)cc1`, the growth was 95.4% (inactive).
In the case of `C#C[C@]1(O)CC[C@H]2[C@@H]3CC=C4c5sc(-c6cccc(O)c6)nc5CC[C@]4(C)[C@H]3CC[C@@]21C`, the growth was -47.4% (active).
For the compound `COc1cc2c(cc1OC)C(Sc1ccc(F)cc1)c1c(nc(N)c(C#N)c1N)O2` (stereo unspecified), the growth is -66.1% (active).
Turning to `N#Cc1cn(Cc2ccc(Cl)cc2Cl)c(C(=O)c2ccc(Br)cc2)c1N`, the growth was 100% (inactive).
Same read-out and setting: for `O=C(O)c1ccc(-n2cc(CNc3cc(F)c(F)c(F)c3)c(-c3cccc(F)c3)n2)cc1` the value was 95.5% (inactive); for `CCc1cccc(NC(=O)CNc2cc(S(=O)(=O)N(C)C)cc(C)c2C)c1`, 56.3% (inactive); for `COc1ccc2c(c1)c(-c1cc(N)n3nc(-c4cn(C)c5ccc(OC)cc45)cc3n1)cn2C`, 109% (inactive).
Turning to `C=C(C=O)[C@@H]1CC[C@]2(COC(C)=O)CC[C@]3(C)C(CC[C@@H]4[C@@]5(C)CC[C@H](OC(C)=O)C(C)(C)[C@@H]5CC[C@]43C)[C@@H]12` (stereo partly specified), the growth was 16.2% (inactive).
`COc1ccc(-c2nc3ccc(-c4nnc(SCC(=O)Nc5ccc(C(=O)/C=C/c6ccc(Cl)cc6)cc5)o4)cc3[nH]2)cc1`: the growth was 103% (inactive).
On the same count and under the same terms, with `COc1ccc(/C=C(\C#N)C(=O)N2c3ccccc3Sc3ccc(SC)cc32)cc1F` the figure was 75.4% (inactive); with `O=C(CNc1nc(-c2cccc([N+](=O)[O-])c2)cs1)Nc1cccc(Cl)c1`, 102% (inactive); with `CC1(C)CC[C@]23CC[C@]4(C)[C@H](CC[C@@H]5[C@@]6(C)CCCN(CO)C(C)(C)[C@@H]6CC[C@]54C)[C@H]2[C@H]1OC3`, 85.6% (inactive).
Regarding `C=C(C=O)[C@@H]1CC[C@]2(C)[C@H](CC=C3[C@H]4[C@@H](C)[C@H](C)CC[C@]4(C(=O)OC)CC[C@]32C)[C@@]1(C)CCC#N`, the growth was 20.1% (inactive).
With `CN(C)C(=O)c1cc(-c2ccc3ncnc(NCc4ccccc4)c3c2)cnc1N`, the growth is 80.7% (inactive).
In the case of `O=S(=O)(NCCCNc1nccc(-c2[nH]c(-c3ccccc3)nc2-c2ccc(Cl)c(O)c2)n1)c1cccc2ccccc12`, the growth is 56.9% (inactive).
Still for that read-out and setting: for `Nc1ccccc1NC(=O)c1ccc(NC(=O)C/C=C/c2cccnc2)cc1` the value was 39.8% (inactive).
On the same count and under the same terms, for `COc1cc(-c2nc(SCCC(C)C)nc(NNC(=O)c3ccncc3)c2C#N)cc(OC)c1OC` the value was 90.6% (inactive); for `O=C(NNc1nc2cc(F)c(F)cc2n2cccc12)c1cnccn1`, 20.3% (inactive).

The test system of the next assay is SK-OV-3 ovarian. The description is as above. The conditions noted are these: 10 µM unless noted.
As for `CN1CCN(Cc2ccc(NC(=O)c3cncc(C#Cc4cnc5ccc(OCC6(C)COC6)nn45)c3)cc2C(F)(F)F)CC1`, the growth was -90.8% (active).
As to `CC(=O)c1cc(C(=O)c2ccc(Br)cc2)n2cc(C)cc(C)c12`, the growth was 94.9% (inactive).
As for `COC(=O)C[Se]C(=O)Cc1c(C)n(C(=O)c2ccc(Cl)cc2)c2ccc(OC)cc12`, the growth is 118% (inactive).
With `N#Cc1cccc(CN2CCC3=C(C2)C(=O)N(Cc2ccc(Cl)cc2)C2=NCCCN23)c1`, the growth is 35.9% (inactive).
Consider `C=CCn1c(SCC(=O)Nc2ccc(C(=O)/C=C/c3ccc(C)cc3)cc2)nnc1-c1c[nH]c2ccccc12`, for which the growth is 105% (inactive).
On the same count and under the same terms, with `CCCn1cnc2c(c1=N)C(c1ccc(OC)cc1)c1sc3c(CC)cccc3c1O2` (stereo unspecified) the figure was 42.3% (inactive).
Regarding `Cc1ccc(-c2cc3nc(C(Cl)Cl)nc(C)n3n2)cc1`, the growth is 84.2% (inactive).
Still for that read-out and setting: for `CCOC(=O)C(=O)CC(=O)N1C(=S)NC(=O)C1CC(C)C` (stereo unspecified) the value was 122% (inactive); for `COc1ccc(-c2nc(C(Cl)Cl)nc3cc(-c4ccccc4)nn23)cc1`, -29.7% (active).
Consider `CNC(=O)c1cc(-c2ccc(NS(=O)(=O)c3ccc(C)cc3)cc2)nc2cccnc12`, for which the growth is 107% (inactive).
Regarding `NC(N)=Nc1ccc(Oc2cccc(Nc3ccc(Cl)c(C(F)(F)F)c3)c2)cn1`, the growth is 36.8% (inactive).
For the compound `CCN1CCN(Cc2ccc(C(=O)Nc3ccc(C)c(Oc4ccc(-c5[nH]nc6ncnc(N)c56)cc4)c3)cc2C(F)(F)F)CC1`, the growth is 99.8% (inactive).
The same measure, in the same setting: for `COc1ccc(NC(=O)Nc2ccc3c(ccn3C(=O)c3cccc(F)c3)c2)cc1` the value was 106% (inactive); for `CCn1c(SCC(=O)Nc2cccc(C(=O)/C=C/c3ccccc3Cl)c2)nc2ccccc2c1=O`, 106% (inactive); for `COc1ccc(-c2nn(-c3ccc(S(C)(=O)=O)cc3)cc2/C=N/O)cc1`, 108% (inactive).
As for `NC(N)=Nc1ccc(Oc2ccc(Nc3ccc(Cl)c(C(F)(F)F)c3)cc2)cc1`, the growth was 89.4% (inactive).
For the compound `COc1ccc(NC(=O)CSc2nnc(-c3ccc4nc(-c5ccc(OC)c(OC)c5)[nH]c4c3)o2)cc1OC`, the growth is 120% (inactive).
On to `Cc1ccc(-n2c(/C=C3\C(=O)Nc4ccccc43)ccc2CO)cc1`, for which the growth was 86.8% (inactive).
`O=C(NNc1nc2cc(F)ccc2n2c(CO)ccc12)c1cnccn1`: the growth is 9.3% (active).
In the case of `Nc1ccccc1NC(=O)c1ccc(NC(=O)C/C=C/c2cccnc2)cn1`, the growth is 29.4% (inactive).
For `Cn1ccnc1C(=O)/C=C/c1ccc(CNC(=O)c2c(F)c(F)c(F)c(F)c2F)cc1`, the growth was 105% (inactive).
For the compound `C#C[C@]1(O)CC[C@H]2[C@@H]3CC=C4c5sc(-c6cccc(O)c6)nc5CC[C@]4(C)[C@H]3CC[C@@]21C`, the growth was -18.2% (active).
As for `COc1cc2c(cc1OC)C(Sc1ccc(F)cc1)c1c(nc(N)c(C#N)c1N)O2` (stereo unspecified), the growth is -21.6% (active).
For the compound `N#Cc1cn(Cc2ccc(Cl)cc2Cl)c(C(=O)c2ccc(Br)cc2)c1N`, the growth was 90.4% (inactive).
For `O=C(O)c1ccc(-n2cc(CNc3cc(F)c(F)c(F)c3)c(-c3cccc(F)c3)n2)cc1`, the growth is 113% (inactive).
On the same count and under the same terms, with `CCc1cccc(NC(=O)CNc2cc(S(=O)(=O)N(C)C)cc(C)c2C)c1` the figure was 107% (inactive); with `COc1ccc2c(c1)c(-c1cc(N)n3nc(-c4cn(C)c5ccc(OC)cc45)cc3n1)cn2C`, 134% (inactive).
As to `C=C(C=O)[C@@H]1CC[C@]2(COC(C)=O)CC[C@]3(C)C(CC[C@@H]4[C@@]5(C)CC[C@H](OC(C)=O)C(C)(C)[C@@H]5CC[C@]43C)[C@@H]12` (stereo partly specified), the growth is 50.3% (inactive).
The same measure, in the same setting: for `COc1ccc(-c2nc3ccc(-c4nnc(SCC(=O)Nc5ccc(C(=O)/C=C/c6ccc(Cl)cc6)cc5)o4)cc3[nH]2)cc1` the value was 112% (inactive).
Regarding `COc1ccc(/C=C(\C#N)C(=O)N2c3ccccc3Sc3ccc(SC)cc32)cc1F`, the growth is 100% (inactive).
Turning to `O=C(CNc1nc(-c2cccc([N+](=O)[O-])c2)cs1)Nc1cccc(Cl)c1`, the growth is 107% (inactive).
For the compound `CC1(C)CC[C@]23CC[C@]4(C)[C@H](CC[C@@H]5[C@@]6(C)CCCN(CO)C(C)(C)[C@@H]6CC[C@]54C)[C@H]2[C@H]1OC3`, the growth was 118% (inactive).
Regarding `C=C(C=O)[C@@H]1CC[C@]2(C)[C@H](CC=C3[C@H]4[C@@H](C)[C@H](C)CC[C@]4(C(=O)OC)CC[C@]32C)[C@@]1(C)CCC#N`, the growth was 69.7% (inactive).
As for `CN(C)C(=O)c1cc(-c2ccc3ncnc(NCc4ccccc4)c3c2)cnc1N`, the growth was 110% (inactive).
The same measure, in the same setting: for `O=S(=O)(NCCCNc1nccc(-c2[nH]c(-c3ccccc3)nc2-c2ccc(Cl)c(O)c2)n1)c1cccc2ccccc12` the value was 68.5% (inactive); for `Nc1ccccc1NC(=O)c1ccc(NC(=O)C/C=C/c2cccnc2)cc1`, 44.5% (inactive); for `COc1cc(-c2nc(SCCC(C)C)nc(NNC(=O)c3ccncc3)c2C#N)cc(OC)c1OC`, 31.9% (inactive).
Consider `O=C(NNc1nc2cc(F)c(F)cc2n2cccc12)c1cnccn1`, for which the growth is 30.5% (inactive).

For the origin of these results see PubChem BioAssay (NCI).
